For 40 molecules, outcome and AC50 results are on record in PubChem BioAssay (EPA / NIEHS).

SMILES strings stand for the structures. Active and inactive are the calls of the source. How the source made its calls: active means hit-call score of the fitted dose curve at least 0.9, where 1 is the maximum; inactive means score below 0.9.

Chain of Heat shock factor protein 1 (Homo sapiens) (Q00613 whole entry, looked up): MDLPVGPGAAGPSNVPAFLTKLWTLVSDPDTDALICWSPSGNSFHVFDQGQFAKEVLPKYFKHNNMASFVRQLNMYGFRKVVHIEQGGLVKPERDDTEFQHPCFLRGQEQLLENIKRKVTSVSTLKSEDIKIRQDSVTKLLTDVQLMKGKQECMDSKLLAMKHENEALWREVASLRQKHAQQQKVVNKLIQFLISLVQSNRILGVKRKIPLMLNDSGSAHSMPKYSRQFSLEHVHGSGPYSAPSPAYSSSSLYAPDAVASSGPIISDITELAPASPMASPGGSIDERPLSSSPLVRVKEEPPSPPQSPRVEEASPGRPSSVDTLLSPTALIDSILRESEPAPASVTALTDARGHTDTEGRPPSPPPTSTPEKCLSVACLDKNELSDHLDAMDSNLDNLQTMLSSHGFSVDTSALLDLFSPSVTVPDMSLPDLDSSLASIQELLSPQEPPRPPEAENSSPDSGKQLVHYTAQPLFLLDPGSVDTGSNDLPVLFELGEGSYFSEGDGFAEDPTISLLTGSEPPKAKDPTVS

The assay has as its target Heat shock factor protein 1 (Homo sapiens) (UniProt Q00613). The assay is described as follows: ATG_HSE_CIS: Attagene CIS-FACTORIAL HepG2 Assay for human Heat Shock Transcription Factor 1 (HSE) (AID 2282953). To be noted: HepG2 HSE cis-reporter, Attagene RNA transcription; actives raise or lower the signal. The method, then: ATG_CIS is a cell-based, multiplexed-readout assay that uses HepG2, a human liver cell line, with measurements taken at 24 hours after chemical dosing in a 24-well plate.ATG_HSE_CIS is one of 52 assay component(s) measured or calculated from the ATG_CIS assay. It is designed to make measurements of mRNA induction, a form of inducible reporter, as detected with fluorescence intensity signals by Reverse transcription polymerase chain reaction (RT-PCR) and Capillary electrophoresis technology.Data from the assay component ATG_HSE_CIS was analyzed into 1 assay endpoint. This assay endpoint, ATG_HSE_CIS, was analyzed with bidirectional fitting relative to DMSO as the negative control and baseline of activity. Using a type of inducible reporter, measures of mRNA for gain or loss-of-signal activity can be used to understand the reporter gene at the transcription factor-level as they relate to the gene HSF1. Furthermore, this assay endpoint can be referred to as a primary readout, because this assay has produced multiple assay endpoints where this one serves a reporter gene function. To generalize the intended target to other relatable targets, this assay endpoint is annotated to the dna binding intended target family, where the subfamily is heat shock protein.
Human liver HepG2 cells are transiently transfected with multiple reporter transcription units (MRTUs) in 6-well plates using FuGene 6 reagent (Roche; 3 ml FuGene/1 mg DNA). The MRTU constructs are regulated by a cis-regulating element (promoter). […] A major difference between the CIS and TRANS system is that in CIS activities of endogenous TFs are measured, whereas the TRANS assay evaluates changes in activities of exogenous, chimeric NR-Gal4 proteins. […] At the end of 24 hour incubation, total RNA was isolated using TriZol reagent (Invitrogen). The isolated RNA is then reverse-transcribed using oligo(dT) primer and Mo-MLV reverse transcriptase (Invitrogen) with DNAse I (Ambion) treatment for 30 min. The one-tenth of the produced cDNA was amplified by PCR using Taq DNA polymerase (Invitrogen) and two reporter sequence-specific primers. The PCR products were fluorescently labeled by primer extension with 6-arboxyfluorescein (6-FAM) 5'-labeled reporter sequence-specific primer (2 min at 95 C, 20 s at 68 C and 10 min at 72 C) and these products were digested with 5U of HpaI (New England Biolabs) for 2h at 37 C. The fragments were purified using Qiaquick PCR columns (Qiagen), analyzed on an ABI 3130xL genetic analyzer (Applied Biosystems) with peak positions identified by using a set of X-rhodamine (ROX)-labeled MapMarker1000 molecular weight standards (BioVentures). The raw capillary electrophoresis data was processed using Attagraph software (Attagene).
For `[Cl][Au]([Cl])[Cl]`, the call was inactive.
On the same count and under the same terms, the result for `C=C1CC[C@H](O)C/C1=C/C=C1\CCC[C@]2(C)[C@@H]([C@H](C)/C=C/[C@H](C)C(C)C)CC[C@@H]12` reads “inactive”; that for `Nc1ccccc1[N+](=O)[O-]`, “inactive”.
Still for that read-out and setting: the result for `CCC1CCCCC1` reads “inactive”; that for `CN(C)CCOC(C)(c1ccccc1)c1ccccn1` (stereo not given), “inactive”; that for `OCCOCCN1CCN(C2=Nc3ccccc3Sc3ccccc32)CC1`, “inactive”.
Turning to `CC(=O)c1c(C)c([N+](=O)[O-])c(C(C)(C)C)c([N+](=O)[O-])c1C`, the outcome was inactive.
For `CC(C)(C)C1=CC(=O)C(C(C)(C)C)=CC1=O`, the AC50 is 97.3 µM (active).
`O=C(O)COCC(=O)O`: the call was inactive.
The same measure, in the same setting: with `CC(C)NCC(O)COc1ccc(CC(N)=O)cc1` (stereo not given) the entry was “inactive”; with `CC(O)C1CCCCC1` (stereo not given), “inactive”; with `Brc1ccc(Br)c(Br)c1`, “inactive”.
Consider `CCCSc1ccc2nc(NC(=O)OC)[nH]c2c1`, for which the outcome was inactive.
As for `CCCCCCCCc1ccc(S(=O)(=O)O)cc1`, the molecule was called inactive.
The same measure, in the same setting: with `O=[N+]([O-])c1cccc(Cl)c1` the entry was “inactive”.
On the same count and under the same terms, the result for `Cc1c(C2(c3cc(Br)c(O)c(Br)c3C)OS(=O)(=O)c3ccccc32)cc(Br)c(O)c1Br` reads “inactive”; that for `CCCCCCOCCOCCO`, “inactive”; that for `ON=C1CCCCC1`, “inactive”.
Same read-out and setting: with `CCCC[P+](CCCC)(CCCC)CCCC` the entry was “inactive”; with `COC(CC(C)CCCC(C)(C)O)OC` (stereo not given), “inactive”; with `CC(C)OCCO`, “inactive”.
Take `c1ccc2cc(Nc3ccc(Nc4ccc5ccccc5c4)cc3)ccc2c1`: the outcome was inactive.
Same read-out and setting: the result for `CC(=O)NCCO` reads “inactive”; that for `CCCCOC(=O)CCCCCCCC(=O)OCCCC`, “inactive”.
The same measure, in the same setting: the result for `Nc1ccc2cc(S(=O)(=O)O)cc(O)c2c1N=Nc1ccccc1C(F)(F)F` reads “inactive”; that for `COC(=O)C=C(C)CCC=C(C)C`, “inactive”; that for `NCc1ccco1`, “inactive”.
Same read-out and setting: the result for `CC=Cc1ccc(OC)c(OC)c1` reads “inactive”; that for `CC(=O)O[C@@H]1CC2CCC1(C)C2(C)C` (stereo not given in full), “inactive”.
Regarding `CCCCCc1ccco1`, the AC50 is 115 µM (active).
Turning to `OCC#CCO`, the call was inactive.
As for `CCCCCCCCCCCC(=O)OCC(O)CO` (stereo not given), the molecule was classed as inactive.
For `CC[N+](C)(CC)CC`, the result was inactive.
Regarding `CC(C)(C)CC(C)(C)c1ccc(OCCOCC[N+](C)(C)Cc2ccccc2)cc1`, the outcome was inactive.
Still for that read-out and setting: with `CCOc1ccc(NC(=O)CC(C)=O)cc1` the entry was “inactive”; with `CC(C=O)Cc1ccc(C(C)(C)C)cc1` (stereo not given), “inactive”; with `C=CC(=O)OCCCC`, “inactive”.
The same measure, in the same setting: the result for `CCCCCCC(O)CCCCCCCCCCC(=O)O` (stereo not given) reads “inactive”; that for `CCN(CCC#N)c1ccc(N=Nc2ccc([N+](=O)[O-])cc2)cc1`, “inactive”; that for `COc1ccccc1N=Nc1c(S(=O)(=O)O)cc2cc(S(=O)(=O)O)cc(NC(C)=O)c2c1O`, “inactive”.
